About 83,000 compounds went through this panel and 20% of them were active in at least one assay; those are over-represented in the sample as a whole.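 The endpoint reported here, percent growth, reads 100 for growth as untreated, 0 for no net growth and -100 for all cells dead.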 Unmarked numbers belong to inactive results. Calls of active or inactive are those of the source. The calls were made as follows: active = growth percent below 10; inactive = the rest.

Assay in all cases: NCI-60 one-dose screen, 48 h (100 = growth as untreated, 0 = no growth, -100 = all killed)
Holding throughout (conditions): 10 µM unless noted

Assay [1] deals with HCT-15 colon.
Assay [2] has as its system HT29 colon.
Assay [3] relates to SNB-75 CNS.
Assay [4] concerns SNB-19 CNS.
Assay [5] deals with U251 CNS.
Assay [6] relates to PC-3 prostate.
Assay [7] concerns SK-MEL-5 melanoma.
Assay [8] deals with UACC-62 melanoma.
Assay [9] relates to LOX IMVI melanoma.
The test system of assay [10] is SK-MEL-28 melanoma.
For assay [11], the system named is EKVX NSCLC.
Assay [12] has as its system SN12C renal.
Assay [13] deals with UO-31 renal.
The test system of assay [14] is TK-10 renal.
Assay [15] deals with CAKI-1 renal.
For assay [16], the system named is A498 renal.
In assay [17] the test system is CCRF-CEM leukemia.
For assay [18], the system named is MOLT-4 leukemia.
Assay [19] has as its system ACHN renal.

In the case of `Nc1cc(C(F)(F)F)c(-c2cc(N3CCOCC3)nc(N3CCOCC3)n2)cn1`, the growth was -10% (active) in assay [1]; -29.2% (active) in assay [2]; -69% (active) in assay [3]; 0.838% (active) in assay [4]; -2.08% (active) in [5]; -10.4% (active) in assay [6]. Besides, the growth was -75.5% (active) in assay [7]; -72.7% (active) in assay [8]; -44.6% (active) in [9]; -47.5% (active) in [10]; -13.4% (active) in assay [11]; -3.99% (active) in assay [12]. Moreover, the growth in [13] is -34.4% (active); in [14] it was -35.4% (active); in [15] it was -25.1% (active); in assay [16], -80.4% (active); in [17] it was 4.63% (active); in [18] it was -11.9% (active).
With `O=C1NC(=O)/C(=C/c2ccc3nccc(-c4ccncc4)c3c2)S1`, the growth was -19.5% (active) in [1]; -51.4% (active) in assay [2]; -45.9% (active) in [3]; -26.6% (active) in [4]; -74.6% (active) in assay [5]; -24.5% (active) in [6]. For the same compound, the growth is -94.7% (active) in [7]; -74.2% (active) in assay [8]; -40.8% (active) in assay [9]; -32.6% (active) in [10]; -16.9% (active) in [11]; -5.67% (active) in [12]. Moreover, the growth in assay [14] is -68.8% (active); in [19], -21.2% (active); in assay [15] it was -40.2% (active); in assay [16] it was -77.1% (active); in assay [17], 0.0384% (active).
With `CNC(=O)c1cccc2cc(Oc3ccnc4cc(OCC5(N)CC5)c(OC)cc34)ccc12`, the growth in assay [1] is 57.8%; in [2], 34.6%; in [3] it was 26.7%; in assay [4], 67.6%; in [5], 66.4%; in assay [6] it was 66.9%. Besides, the growth in assay [7] is 76.5%; in [8] it was 82.2%; in assay [9] it was 46.3%; in [10] it was 87%; in assay [11] it was 84.1%; in assay [12], 52.7%. Also, the growth in assay [13] is 37.6%; in [14], 63.9%; in [15] it was 38.2%; in assay [16] it was 57.1%; in assay [17], 44.4%; in assay [18], 30.6%.
As to `C[C@H]1Oc2cc(cnc2N)-c2c(nn(C)c2C#N)CN(C)C(=O)c2ccc(F)cc21`, the growth in [1] was 96.7%; in assay [2], 33%; in assay [3], 83.8%; in [4] it was 110%; in assay [5], 96.6%; in assay [6] it was 81.7%. The growth in assay [7] was 99.3%; in [8] it was 70.9%; in assay [9] it was 74.2%; in [10], 87.4%; in assay [11] it was 82.5%; in assay [12] it was 94.6%. For the same compound, the growth is 84.3% in [13]; 74% in assay [14]; 109% in assay [16]; 93.8% in assay [17]; 70.5% in assay [18].
Take `Cc1ccc(C(=O)Nc2ccc(CN3CCN(C)CC3)c(C(F)(F)F)c2)cc1C#Cc1cnc2cccnn12`: the growth was -83.1% (active) in [1]; -69.8% (active) in assay [2]; -99.1% (active) in assay [3]; -98.3% (active) in assay [4]; -98.5% (active) in assay [5]; -64.1% (active) in assay [6]. In addition, the growth in assay [7] is -98.8% (active); in assay [8] it was -89.1% (active); in assay [9] it was -94% (active); in assay [10], -97% (active); in assay [11] it was -84.4% (active); in assay [12], -92.8% (active). The growth was -93.6% (active) in [13]; -98.7% (active) in [14]; -99.9% (active) in [15]; -96.8% (active) in assay [16]; -29.5% (active) in assay [17]; -62.3% (active) in assay [18].
On to `CCOc1cccc(/C=N/NC(=O)c2ccccc2Nc2ccnc(C(F)(F)F)c2)c1O`, for which the growth in assay [1] is 34.2%; in assay [2] it was 47.9%; in assay [3] it was 14.1%; in [4], 21.1%; in assay [5] it was 15.2%; in assay [6], 54.2%. The growth in assay [7] is -67% (active); in [8] it was 3.69% (active); in [9], 7.4% (active); in assay [10], 21.1%; in [11], 10.6%; in assay [12], 27.2%. In addition, the growth was 23.5% in [14]; 5.76% (active) in assay [19]; 4.57% (active) in assay [15]; -10.8% (active) in [16]; -37.3% (active) in [17]; -10.9% (active) in [18].
Take `NC1(c2ccc(-c3nc4ccn5c(=O)[nH]nc5c4cc3-c3ccccc3)cc2)CCC1`: the growth is 15.2% in assay [1]; -7.85% (active) in assay [2]; -8.24% (active) in assay [3]; 18.1% in [4]; 21.3% in assay [6]; -85.7% (active) in assay [7]. For the same compound, the growth in assay [8] is 47.5%; in [9] it was -57.6% (active); in assay [10], -66.7% (active); in assay [11] it was 40.6%; in assay [12], 50.9%; in assay [13] it was 28.6%. Further, the growth is 44.3% in assay [14]; 36.2% in assay [19]; 32.3% in assay [15]; -62.8% (active) in assay [16]; 1.33% (active) in assay [17]; -13.2% (active) in assay [18].
`O=C1CCC(=O)CC1`: the growth in assay [1] was 102%; in assay [2] it was 102%; in assay [3], 88.8%; in [4], 93.9%; in [6], 92.7%; in assay [7], 109%. Besides, the growth was 99% in assay [8]; 101% in assay [9]; 112% in [10]; 98.8% in assay [11]; 90% in assay [12]; 86.4% in assay [13]. Also, the growth in assay [14] is 96.4%; in assay [19], 109%; in [16], 104%; in assay [17] it was 98.1%; in [18], 101%.
With `Cc1ccc(NC(=O)Nc2ccc(Nc3ncnc4sc5c(c34)CCOC5)cc2)cc1Cl`, the growth in assay [1] is 106%; in [2] it was 81.2%; in assay [3], 69.8%; in assay [4] it was 103%; in assay [6], 81.2%; in assay [7] it was 95%. Moreover, the growth in [8] was 95.4%; in assay [9], 97.3%; in [10] it was 111%; in assay [11], 110%; in assay [12] it was 102%; in [13], 78.6%. The growth was 103% in assay [14], 94.6% in assay [19], 90.4% in assay [16] and 90.3% in assay [17].

Values taken from PubChem BioAssay (NCI).
